Rows were chosen to be rich in hits. Some 2.4% of all compounds tested hit in one or more screens of this group.
INS-1E GSIS act = GLuc luminescence reporter in INS-1E cells, primary screen for activators of glucose-dependent secretion of insulin; INS-1E GLuc reporter insulin secretion, 2-3 h; activation, % at 16.6 µM; 370,000 compounds, 0.61% hits; AID 743287, 2014;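 active = lowest replicate activation of at least 40%, so every replicate reaches that level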;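 also: 0% = median of neutral control wells and 100% = median of IBMX positive control wells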
Wnt act = Wnt/beta-catenin pathway activators, primary screen, cell-based, plate reader, single point; activation, % at 9.35 µM; AID 743398, 2014; Wnt/beta-catenin reporter cell assay, activator; 300,000 compounds, 1.2% hits; in the data active = activation above about 30%, passing the limit was not always enough;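 also: 0% = neutral control wells and 100% = positive control wells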
miR122 inh = miR-122 Renilla sensor signal increase in Huh7, primary screen, miR-122 inhibitor project, cell-based, single point, plate reader; Huh7 miR-122 Renilla luciferase sensor, 48 h; neutral wells = 0, positive control = 100; 340,000 compounds, 0.3% hits; activation (reporter increase), % at 12.5 µM;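 active = mean replicate activation score at least 90 and every replicate individually at or above 90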;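 also: higher luciferase means less miR-122 activity so hits act as miR-122 inhibitors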
MITF TRPM1 HTS = activators of MITF-driven TRPM1 promoter reporter, primary screen, cell-based, SK-MEL-5, luciferase, single point. SK-MEL-5 TRPM1-promoter luciferase, 24 h; % of positive control, neutral wells = 0. activation, % at 12.5 µM. 300,000 compounds, 0.75% hits;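 active = mean activation of at least 80% with every replicate also reaching 80%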;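 also: 0% = neutral control wells and 100% = parthenolide positive control wells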
NSD2 HMT inh = NSD2 histone methyltransferase inhibitors, primary screen, biochemical, AlphaScreen, single concentration, set 2. Histone-lysine N-methyltransferase NSD2 (Homo sapiens), O96028. NSD2 peptide methylation, 120 min. inhibition, % at 12.5 µM. 310,000 compounds, 0.54% hits. AID 743445, 2014
Target sequence (O96028 whole entry, looked up): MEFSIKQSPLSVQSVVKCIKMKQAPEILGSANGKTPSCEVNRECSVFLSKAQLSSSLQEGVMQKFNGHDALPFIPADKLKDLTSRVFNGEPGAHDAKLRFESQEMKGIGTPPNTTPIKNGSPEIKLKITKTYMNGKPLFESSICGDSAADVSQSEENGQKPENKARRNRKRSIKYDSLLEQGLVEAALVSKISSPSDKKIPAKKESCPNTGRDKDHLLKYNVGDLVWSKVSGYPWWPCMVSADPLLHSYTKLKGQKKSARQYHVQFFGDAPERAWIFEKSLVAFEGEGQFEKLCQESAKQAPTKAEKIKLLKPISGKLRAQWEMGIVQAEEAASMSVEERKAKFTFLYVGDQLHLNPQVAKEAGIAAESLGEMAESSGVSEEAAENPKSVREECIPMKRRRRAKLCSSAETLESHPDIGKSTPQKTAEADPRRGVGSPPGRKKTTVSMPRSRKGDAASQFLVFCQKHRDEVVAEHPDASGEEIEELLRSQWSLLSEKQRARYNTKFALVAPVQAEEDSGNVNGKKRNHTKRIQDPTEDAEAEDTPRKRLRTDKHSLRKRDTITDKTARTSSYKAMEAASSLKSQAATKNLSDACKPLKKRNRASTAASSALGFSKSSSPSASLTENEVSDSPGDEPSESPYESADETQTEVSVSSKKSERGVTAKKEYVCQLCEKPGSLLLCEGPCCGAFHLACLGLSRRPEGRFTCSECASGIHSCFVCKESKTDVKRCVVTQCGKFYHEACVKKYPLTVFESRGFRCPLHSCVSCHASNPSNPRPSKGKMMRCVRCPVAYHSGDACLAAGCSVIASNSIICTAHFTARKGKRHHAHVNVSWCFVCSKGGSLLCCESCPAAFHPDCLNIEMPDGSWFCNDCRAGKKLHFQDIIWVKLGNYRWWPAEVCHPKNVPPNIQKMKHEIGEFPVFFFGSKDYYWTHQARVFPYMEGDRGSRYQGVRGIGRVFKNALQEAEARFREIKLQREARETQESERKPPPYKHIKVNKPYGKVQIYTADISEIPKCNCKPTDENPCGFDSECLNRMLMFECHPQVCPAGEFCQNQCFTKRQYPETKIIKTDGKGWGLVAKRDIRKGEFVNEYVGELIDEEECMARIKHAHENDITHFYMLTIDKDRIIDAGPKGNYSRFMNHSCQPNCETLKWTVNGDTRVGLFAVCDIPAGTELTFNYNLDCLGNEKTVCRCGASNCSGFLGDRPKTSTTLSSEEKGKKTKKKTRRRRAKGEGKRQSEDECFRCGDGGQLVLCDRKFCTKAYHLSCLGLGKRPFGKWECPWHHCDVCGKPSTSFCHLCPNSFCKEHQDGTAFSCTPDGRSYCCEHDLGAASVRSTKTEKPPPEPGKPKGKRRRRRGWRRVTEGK
DYRK1A inh = rat Dyrk1A kinase inhibitors, primary screen, biochemical, single point, plate reader; inhibition, % at 12.5 µM; ADP-Glo luminescence, NFATc1 peptide; AID 504441, 2011; Dual specificity tyrosine-phosphorylation-regulated kinase 1A (Rattus norvegicus), Q63470; 310,000 compounds, 0.43% hits;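 also: plate controls were vehicle with enzyme for no effect and no enzyme for full effect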
AlphaScreen art = AlphaScreen signal interference with preloaded methylated product, dose response, artefact control for NSD2 inhibitor project, biochemical, cherry-picked samples | shares compounds with NSD2 HMT inh | AlphaScreen artifact counterscreen, preloaded methylated H4 peptide | AC35, µM (doses to about 10 µM), without a hit: top-dose activity change, negative = signal loss | 1,500 compounds, 9.4% hits; call rule not given here
Numbers without * were called inactive; [ ] = remark or other dose. Rule as the data show it, unless noted: active = inhibition above about 50%; inactive = the rest.

For Cc1noc(C)c1S(=O)(=O)N(C)C[C@@H]1OCCCC[C@@H](C)Oc2ccc(NC(=O)NC3CCCCC3)cc2C(=O)N([C@H](C)CO)C[C@H]1C the results were INS-1E GSIS act -20 and miR122 inh -7[16.7 µM].
CCN1CCCC1CNc1ncnc2c1[nH]c1ccc(Cl)cc12 (centres undefined) was read as INS-1E GSIS act 31, Wnt act -2, miR122 inh -4, MITF TRPM1 HTS 19, NSD2 HMT inh 54*, DYRK1A inh 30 and AlphaScreen art -1%.
For c1ccc(CCN2CN=C(Nc3nc4ccccc4s3)NC2)cc1 the results were INS-1E GSIS act -3, Wnt act -4, miR122 inh 0, NSD2 HMT inh 64* and AlphaScreen art -2%.
For CC1OC(Nc2cccc3ccccc23)C(O)C(O)C1O (centres undefined) the results were miR122 inh 4, MITF TRPM1 HTS -46, NSD2 HMT inh 65*, DYRK1A inh 1 and AlphaScreen art -2%.
`O=C1C=CC(=O)c2c(O)c(N3CCN(CCOCCO)CC3)c(Br)c(O)c21` gave Wnt act -1, MITF TRPM1 HTS -95, NSD2 HMT inh 81* and AlphaScreen art -8%.
O=C1CC(C(=O)N2CCc3ccccc32)CN1c1ccccc1 (centres undefined) was read as INS-1E GSIS act -9, Wnt act 2, miR122 inh -11, MITF TRPM1 HTS -6, NSD2 HMT inh 80*, DYRK1A inh 4 and AlphaScreen art -2%.
CCC(=O)Nc1ccc(NC(=O)c2cccc(OC)c2)nc1 was read as miR122 inh 20, MITF TRPM1 HTS inconclusive, NSD2 HMT inh -4 and DYRK1A inh 14.
For COc1cc2sc(C)nc2c2ccccc12 the results were INS-1E GSIS act 19, Wnt act 0, MITF TRPM1 HTS -4, NSD2 HMT inh 64*, DYRK1A inh -3 and AlphaScreen art -1%.
O=C(C=Cc1ccccc1)c1cc(Br)ccc1O was read as INS-1E GSIS act 8, Wnt act 9, miR122 inh -5, MITF TRPM1 HTS 11, NSD2 HMT inh 54*, DYRK1A inh -4 and AlphaScreen art -5%.
`N#CC1C(=O)Nc2cccnc21` (centres undefined) gave INS-1E GSIS act 11, Wnt act 3, miR122 inh -6, NSD2 HMT inh 121* and AlphaScreen art 0%.
`Cc1ccccc1N=C1NC(=O)/C(=C/c2cccn2-c2cccc(C(=O)O)c2)S1` gave INS-1E GSIS act 4, Wnt act 0, MITF TRPM1 HTS 11, NSD2 HMT inh 80*, DYRK1A inh -5 and AlphaScreen art -11%.
C[C@H]1CN([C@@H](C)CO)S(=O)(=O)c2ccc(C#CCN(C)C)cc2O[C@H]1CN(C)C(=O)CC1CC1 was read as INS-1E GSIS act -3 and miR122 inh -8[16.7 µM].
Oc1ccc(/C=N/Nc2cc(N3CCOCC3)nc(N3CCOCC3)n2)cc1O was read as INS-1E GSIS act 2, Wnt act -4, MITF TRPM1 HTS 19, NSD2 HMT inh 106*, DYRK1A inh 11 and AlphaScreen art -18%.
For C/C(CC(=O)NCCCN1CCOCC1)=N\NC(=O)COc1ccc(Cl)cc1 the results were miR122 inh 2, MITF TRPM1 HTS 6, NSD2 HMT inh 65*, DYRK1A inh 5 and AlphaScreen art -7%.
For Brc1ccccc1/C=N/Nc1ccccn1 the results were INS-1E GSIS act 4, Wnt act 22, MITF TRPM1 HTS 35, NSD2 HMT inh -1 and DYRK1A inh 1.
`COc1ccc(C(=O)N(Cc2cccs2)C2CCS(=O)(=O)C2)cc1` (centres undefined) gave INS-1E GSIS act 11, Wnt act 21, miR122 inh -3, MITF TRPM1 HTS 6, NSD2 HMT inh 100*, DYRK1A inh 3 and AlphaScreen art 1%.
For O=C(COc1ccc(S(=O)(=O)N2CCCC2)cc1)Nc1ccc(F)cc1 the results were INS-1E GSIS act 7, Wnt act 2, miR122 inh 1, MITF TRPM1 HTS 4, NSD2 HMT inh 68*, DYRK1A inh 4 and AlphaScreen art 2%.
For O=C(CN(C(=O)c1csnn1)c1ccc(F)c(Cl)c1)NC1CCCCC1 the results were INS-1E GSIS act 8, Wnt act -1, miR122 inh -6, MITF TRPM1 HTS 3, NSD2 HMT inh 88*, DYRK1A inh -8 and AlphaScreen art 4%.
For O=C(CC(=O)c1ccccc1)Nc1cccnc1 the results were INS-1E GSIS act 3, Wnt act 20, miR122 inh 2, MITF TRPM1 HTS 21, NSD2 HMT inh -3 and DYRK1A inh -3.
Cc1ccc(S(=O)(=O)NCc2cn3c(C)csc3n2)cc1 was read as miR122 inh 4, MITF TRPM1 HTS 16, NSD2 HMT inh -3 and DYRK1A inh 2.
Screening C/C=C/c1ccc(C2[C@H]3CNC[C@@H]2N3Cc2nccs2)cc1 (some centres undefined) returned INS-1E GSIS act 3.
`CNS(=O)(=O)c1cc(NC(=O)CCCNC(=O)c2ccc(Cl)cc2)ccc1C` gave INS-1E GSIS act -17, Wnt act 0, MITF TRPM1 HTS 2, NSD2 HMT inh 67*, DYRK1A inh -3 and AlphaScreen art -6%.
Cc1cc(C)c(NS(=O)(=O)c2cccc3cccnc23)c(C)c1 was read as INS-1E GSIS act -1, miR122 inh 5, MITF TRPM1 HTS -3, NSD2 HMT inh 6 and DYRK1A inh 5.
For O=C(c1ccc2c3n(nc2c1)-c1ccccc1CO3)N1CCCCC1 the results were Wnt act 20, miR122 inh -3, MITF TRPM1 HTS 20 and DYRK1A inh 44.
Screening CN(C)c1ccc(C(=O)N2CCNC(=O)C2CC(=O)Nc2ccc(F)cc2)cc1 (centres undefined) returned INS-1E GSIS act -4, Wnt act 0, MITF TRPM1 HTS -9, NSD2 HMT inh 2 and DYRK1A inh -11.
For Nc1cc(S(=O)(=O)O)cc2ccc(S(=O)(=O)O)cc12 the results were Wnt act 8, miR122 inh 2, MITF TRPM1 HTS 5, NSD2 HMT inh 102*, DYRK1A inh 3 and AlphaScreen art 0%.
`Oc1ccccc1CNc1cccc2cccnc12` gave INS-1E GSIS act -6, Wnt act 27, MITF TRPM1 HTS 1, NSD2 HMT inh 53*, DYRK1A inh -6 and AlphaScreen art -2%.
